# Experimental data as given in PMC7826789 (International Journal of Molecular Sciences, 2021).
# Legend:
# Conditions in all cases: Compound Concentration (nM):1000
# PAK1 = tested on: PAK1
# PAK2 = tested on: PAK2
# PAK3 = tested on: PAK3
# PAK4 = tested on: PAK4
# PAK6 = tested on: PAK6
# PAK7 = tested on: PAK7
# PCTK1 = tested on: T1, PCTK1
# T1 construct: gene CDK16
# PCTK2 = tested on: T2, PCTK2
# T2 construct: gene CDK17
# PCTK3 = tested on: T3, PCTK3
# T3 construct: gene CDK18
# PDGFRA = tested on: PDGFRA
# PDGFRB = tested on: PDGFRB
# PDPK1 = tested on: PDPK1
# PFCDPK1(P.falciparum) = tested on: T4, PFCDPK1(P.falciparum)
# T4 construct: gene CDPK1
# PFPK5(P.falciparum) = tested on: T5, PFPK5(P.falciparum)
# T5 construct: gene MAL13P1.279
# PFTAIRE2 = tested on: T6, PFTAIRE2
# T6 construct: gene CDK15
# PFTK1 = tested on: T7, PFTK1
# T7 construct: gene CDK14
# PHKG1 = tested on: PHKG1
# PHKG2 = tested on: PHKG2
# PIK3C2B = tested on: PIK3C2B
# PIK3C2G = tested on: PIK3C2G
# 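Further: KINOMEscan scanMAX binding as percent activity remaining versus control; lower means stronger binding.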
SMILES,Percent Control (PAK1),Percent Control (PAK2),Percent Control (PAK3),Percent Control (PAK4),Percent Control (PAK6),Percent Control (PAK7),Percent Control (PCTK1),Percent Control (PCTK2),Percent Control (PCTK3),Percent Control (PDGFRA),Percent Control (PDGFRB),Percent Control (PDPK1),Percent Control (PFCDPK1(P.falciparum)),Percent Control (PFPK5(P.falciparum)),Percent Control (PFTAIRE2),Percent Control (PFTK1),Percent Control (PHKG1),Percent Control (PHKG2),Percent Control (PIK3C2B),Percent Control (PIK3C2G)
NS(=O)(=O)c1ccc(N/N=C2\C(=O)Nc3ccc(C(=O)NCCc4c[nH]cn4)cc32)cc1 [GW300660X],100%,81%,100%,100%,100%,100%,2.2%,100%,100%,54%,100%,97%,69%,78%,100%,100%,100%,71%,100%,86%
CN(C)CCNC(=O)Nc1ccc(N(C)c2ccnc(Nc3ccc(CS(C)(=O)=O)cc3)n2)cc1.Cl [GW830900A],99%,79%,2.1%,71%,90%,71%,100%,100%,100%,2%,0%,83%,83%,100%,90%,100%,92%,100%,100%,95%
CCS(=O)(=O)c1ccc(OC)c(Nc2ncc(-c3cccc(F)c3)o2)c1 [GW621970X],100%,100%,100%,100%,100%,100%,100%,100%,81%,49%,5.4%,100%,4.1%,100%,100%,95%,100%,100%,100%,100%
C/C(Nc1ccc(S(N)(=O)=O)cc1)=C1/C(=O)Nc2ccccc21 [GW335962X],82%,80%,64%,89%,85%,100%,23%,100%,78%,6.1%,59%,100%,77%,91%,95%,72%,94%,53%,100%,90%
NS(=O)(=O)c1ccc(N/N=C2\C(=O)Nc3ccc(-c4cnco4)cc32)cc1 [GW276655],87%,82%,100%,95%,76%,88%,1.4%,76%,100%,79%,57%,82%,93%,95%,60%,94%,100%,81%,86%,96%
CCn1c(-c2nonc2N)nc2c(C#CC(C)(C)O)nc(OCCNC)cc21.Cl [GSK949675],100%,52%,100%,75%,60%,46%,82%,100%,100%,100%,100%,79%,100%,100%,100%,100%,100%,100%,82%,100%
COc1cc(C=NNc2ncnc3c2cnn3-c2ccccc2)ccc1O [GW513184X],100%,100%,50%,100%,100%,100%,29%,38%,84%,63%,40%,100%,100%,100%,100%,91%,100%,100%,71%,100%
Cc1cc(O)cc(C)c1/C=C/c1cncc(C(N)=O)c1 [GW435821X],99%,100%,84%,100%,98%,100%,100%,100%,93%,18%,0.5%,96%,75%,100%,100%,100%,100%,100%,97%,85%
COc1cc(N2CCN(C(C)C)CC2)ccc1Nc1nc(Nc2ccc(F)cc2C(=O)NC[C@@H](O)CO)c2cc[nH]c2n1 [GSK1392956A],100%,100%,100%,100%,89%,67%,82%,100%,100%,91%,100%,91%,94%,74%,100%,100%,29%,39%,100%,96%
Cl.O=S1CCN(Cc2ccc(-c3ccc4ncnc(Nc5ccc(OCc6ccccc6)c(F)c5)c4c3)o2)CC1 [GW576924A],100%,100%,78%,100%,100%,100%,100%,100%,100%,84%,100%,100%,83%,100%,100%,100%,100%,100%,100%,78%
